Screening data as filed in PubChem BioAssay.
Rows were chosen to be rich in hits. Some 1.6% of all compounds tested hit in one or more screens of this group.
KCNQ2 pot: potentiators of rat KCNQ2 potassium channel; CHO-K1 KCNQ2, FluxOR thallium flux fluorescence; stronger effect = higher value; B-score at 10 µM; 310,000 tested, 0.54% active; AID 2239, 2010;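 active = fluorescence ratio B-score at least 3 SD of library B-scores, with initial fluorescence B-score within 3 of them, cut at about 5.3 in these data; same plate scores as AID 2156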;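 note: B-score of peak minus minimum over baseline fluorescence ratio after K+ and Tl+ stimulus; positive B-score means potentiation of KCNQ2 with more thallium influx and brighter signal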
Target sequence (O88943 whole entry, looked up): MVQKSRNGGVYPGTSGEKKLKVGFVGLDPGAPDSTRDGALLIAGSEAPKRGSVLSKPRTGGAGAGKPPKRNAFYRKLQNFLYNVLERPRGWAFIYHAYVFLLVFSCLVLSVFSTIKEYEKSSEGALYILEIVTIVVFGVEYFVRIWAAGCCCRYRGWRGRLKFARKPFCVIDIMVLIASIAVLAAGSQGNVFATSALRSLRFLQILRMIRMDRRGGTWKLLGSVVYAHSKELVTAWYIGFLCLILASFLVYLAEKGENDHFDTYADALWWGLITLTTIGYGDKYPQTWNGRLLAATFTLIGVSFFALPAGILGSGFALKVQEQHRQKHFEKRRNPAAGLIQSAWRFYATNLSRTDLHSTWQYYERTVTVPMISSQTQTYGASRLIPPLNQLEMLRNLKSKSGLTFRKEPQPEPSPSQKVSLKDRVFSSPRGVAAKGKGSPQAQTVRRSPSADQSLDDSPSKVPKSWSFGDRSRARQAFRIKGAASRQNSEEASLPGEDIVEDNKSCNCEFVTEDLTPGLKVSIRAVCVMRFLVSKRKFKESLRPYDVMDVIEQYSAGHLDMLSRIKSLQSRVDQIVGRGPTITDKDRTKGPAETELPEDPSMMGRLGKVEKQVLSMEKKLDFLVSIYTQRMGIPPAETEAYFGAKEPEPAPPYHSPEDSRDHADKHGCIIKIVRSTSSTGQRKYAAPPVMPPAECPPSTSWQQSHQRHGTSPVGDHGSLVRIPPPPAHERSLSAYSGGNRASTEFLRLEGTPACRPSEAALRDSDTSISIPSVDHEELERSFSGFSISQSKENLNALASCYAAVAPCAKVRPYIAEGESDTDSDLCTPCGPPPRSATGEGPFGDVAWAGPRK
KCNQ2 block: rat KCNQ2 potassium channel inhibitors, primary screen, cell-based, CHO-K1, FluxOR thallium flux, B-score. Potassium voltage-gated channel subfamily KQT member 2 (Rattus norvegicus), O88943. 20 min; stronger effect = lower value. B-score at 10 µM. 310,000 tested, 1.1% active. AID 2156, 2009;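 active = fluorescence ratio B-score at most minus 3 library SDs, with starting brightness B-score within 2 library SDs, cut at about -5.5 in these data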
Kir21 confirm: mouse Kir2.1 channel blockers, retest, confirmation, cell-based, FluxOR thallium flux, duplicate | 2,300 tested, 41% active | shares compounds with KCNQ2 pot | Kir2.1-expressing cells, FluxOR thallium flux fluorescence; stronger effect = lower value | Tl flux remaining, % of negative control (stronger effect = lower value), % at 10 µM;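 active = Primary-screen hit whose thallium flux fell at least 3 control SD below untreated wells in both duplicates, with normal baseline fluorescence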;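 note: 0% = blank wells without stimulus and 100% = stimulated no-compound controls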
HEK293 ctr: alters thallium flux in parental HEK293 cells, Kir2.1 counter-screen. 2,300 tested, 19% active. FluxOR signal as % of negative control (100 = no effect), % at 10 µM. shares compounds with KCNQ2 pot. AID 2105. FluxOR thallium flux fluorescence; 0% = unstimulated blank wells;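 active = dye signal at least 3 control SD above or below untreated wells in both duplicates, raw fluorescence within 3, either direction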;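 note: percent is based on the flux ratio of peak minus minimum fluorescence over baseline F0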
CHO-K1 Tl ctr: nonspecific thallium flux increase in parental CHO-K1, confirmation, counter-screen for KCNQ2 potentiator project, cell-based, FluxOR thallium flux, duplicate; 1,200 tested, 43% active; shares compounds with KCNQ2 pot; AID 2282, 2010; parental CHO-K1 cells, FluxOR thallium flux fluorescence; zero = vehicle mean+3SD, 100% = vehicle-minus-blank window; activity increase over 3SD of controls, % at 10 µM;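 active = signal rise of at least 3 SD above the untreated control mean, in both duplicate wells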;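 note: counter screen of KCNQ2 potentiator hits so any rise reflects channel-independent effects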
KCNQ1 sel pot: human KCNQ1 channel potentiation off-target, confirmation, selectivity assay for KCNQ2 potentiator project, cell-based, CHO, FluxOR thallium flux | AID 2283, 2010 | shares compounds with KCNQ2 pot | 1,200 tested, 28% active | activation over 3SD threshold, % at 10 µM | CHO KCNQ1 stable, FluxOR thallium flux fluorescence; beyond 3SD, as % of vehicle-control signal;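 active = fluorescence ratio rise of at least 3 SD of vehicle wells above their mean, in both replicate wells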;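 note: 0% = vehicle mean plus 3 SD and 100% = vehicle minus unstimulated blank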
KCNQ2 pot confirm: rat KCNQ2 channel potentiators, confirmation, cell-based, CHO, FluxOR thallium flux, duplicate; CHO-KCNQ2 cells, FluxOR thallium flux fluorescence; 1,200 tested, 68% active; shares compounds with KCNQ2 pot; potentiation, less the hit threshold, % at 10 µM;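 active = fluorescence ratio rising 3 SD or more over the vehicle control mean in both replicates, plus primary screen hit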;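 note: peak minus minimum thallium fluorescence divided by baseline after K/Tl stimulus; 0% = vehicle mean plus 3 SD and 100% = vehicle minus unstimulated blank difference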
Kir21 spec: mouse Kir2.1 channel activation off-target, confirmation, selectivity assay for KCNQ2 potentiator project, cell-based, HEK293, FluxOR thallium flux. shares compounds with KCNQ2 pot. HEK293 Kir2.1, FluxOR thallium flux fluorescence. activity over 3SD threshold, % at 10 µM. 1,200 tested, 2% active. AID 2345, 2010;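 active = fluorescence ratio rise of at least 3 SD above the vehicle-control mean, seen in both replicates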;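 note: 0% = vehicle mean plus 3 SD and 100% = vehicle minus no-stimulus blank window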
KCNQ2 W236L pot: potentiators of retigabine-insensitive KCNQ2 W236L, mechanism study for KCNQ2 potentiator project, cell-based, rat KCNQ2 W236L, CHO, automated patch clamp | shares compounds with KCNQ2 pot | automated patch clamp current | current increase over 3SD of negative controls (%), stronger effect = higher value, % at 25 µM | 940 tested, 10% active;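 active = current increase at least 3 SD of the untreated controls above them in both duplicate recordings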
An asterisk follows results filed as active; i = inactive; . = not tested or not shown.

SMILES	KCNQ2 pot	KCNQ2 block	Kir21 confirm	HEK293 ctr	others
CC(C)(C)CC(=O)Nc1ccc(Nc2ccccc2)cc1	6.3*	i	i	i	CHO-K1 Tl ctr=133*;KCNQ1 sel pot=-21;KCNQ2 pot confirm=16*;Kir21 spec=-40;KCNQ2 W236L pot=i
CCCOc1cccc(-c2cc(C(=O)NN)c3ccccc3n2)c1	0.73	i	.	.
CCCCCC/C(C)=C1/SC(=S)NC1=O	22*	i	i	438%*	CHO-K1 Tl ctr=6.0*;KCNQ1 sel pot=-23;KCNQ2 pot confirm=104*;Kir21 spec=-3;KCNQ2 W236L pot=71%*
Cc1nnc(C)n1/N=C/c1cc(Br)cc(Br)c1O	11*	i	i	i	CHO-K1 Tl ctr=-23;KCNQ1 sel pot=41*;KCNQ2 pot confirm=17*;Kir21 spec=-30;KCNQ2 W236L pot=i
Cc1ccc(Nc2[nH]c(=O)c3ccccc3c2C(=O)c2ccccc2)cc1	.	i	.	.
CCOc1ccc(NC(=O)CN(C)C(=O)c2c(C)nn(-c3ccccc3)c2Cl)cc1OCC	.	i	.	.
Nc1ccc(Sc2ccc([N+](=O)[O-])cc2)cc1	0.29	i	.	.
CCOc1ccc(S(=O)(=O)N(CC(=O)N2CCC(C(N)=O)CC2)c2ccc(F)cc2)cc1	.	i	.	.
Cc1csc(=O)n1CCC(=O)OCC(=O)c1ccc(Br)cc1	.	i	.	.
CC(CC(=O)NNC(=O)c1cccc(Cl)c1)c1ccccc1 (configuration not stated)	1.4	i	.	.
CCC(C)NCCOCCOc1ccccc1-c1ccccc1 (configuration not stated)	.	i	44%*	i
COc1cc(OC)c(OC)cc1CCC(C)NCCC(c1ccccc1)c1ccccc1 (configuration not stated)	0.21	i	48%*	i
COc1cc(/C=N/NC(=O)Cc2ccc(Br)cc2)cc(OC)c1O	2.1	i	.	.
CCSc1ccc2cc(OC)ccc2[n+]1CC	0.19	i	.	.
O=C(Cc1ccccc1)N/N=C/c1cc(Br)cc(Br)c1O	7*	i	i	i	CHO-K1 Tl ctr=4.9*;KCNQ1 sel pot=-25;KCNQ2 pot confirm=-9;Kir21 spec=-36;KCNQ2 W236L pot=i
O=C(O)CCn1c(SCc2ccccc2)nc2ccccc21	0.07	i	.	.
COc1ccc(C(=O)Cc2nnc(C)s2)cc1	.	i	.	.
Cc1ccc(C)c(CN2CCC(CNC(=O)Nc3cccc(Cl)c3C)CC2)c1	5.3*	i	i	i	CHO-K1 Tl ctr=-1;KCNQ1 sel pot=-14;KCNQ2 pot confirm=0;Kir21 spec=-46;KCNQ2 W236L pot=i
COC(=O)CN1C(=O)Nc2ccc(Cl)cc2C1c1ccccc1 (configuration not stated)	1.8	i	.	.
Cc1ccc(-c2csc(=S)[nH]2)cc1	22*	i	i	538%*	CHO-K1 Tl ctr=-23;KCNQ1 sel pot=23*;KCNQ2 pot confirm=84*;Kir21 spec=11*;KCNQ2 W236L pot=i
O=c1c2ccccc2nc(-c2ccc(Cl)c(Cl)c2)n1O	15*	i	i	314%*	CHO-K1 Tl ctr=-13;KCNQ1 sel pot=-10;KCNQ2 pot confirm=50*;Kir21 spec=-30;KCNQ2 W236L pot=i
CCCCCN=C(N)N/N=C/c1c[nH]c2ccc(OC)cc12	8.8*	i	i	i	CHO-K1 Tl ctr=51*;KCNQ1 sel pot=-18;KCNQ2 pot confirm=-43;Kir21 spec=-94
O=C(/C=C/c1ccc(S(=O)(=O)N2CCOCC2)cc1)NCc1ccccc1Cl	.	i	.	.
CC[n+]1c(/C=C/Nc2ccccc2)sc2ccccc21	0.92	i	.	.
CCOC(=O)N1CCN(C(=O)c2ccc3c(c2)N(Cc2ccccc2)CCS3)CC1	.	i	.	.
SMILES	KCNQ2 pot	KCNQ2 block	Kir21 confirm	HEK293 ctr	others
CCn1c(COc2ccc(=O)n(-c3ccccc3)n2)nnc1SCc1ccc(C)cc1	.	i	.	.
O=C(Nc1ccnn1C1CCN(C2CCOCC2)CC1)c1cccc(F)c1	.	i	.	.
O=C(COc1ccc2ccccc2c1Br)N1CCCCC1	13*	i	i	i	CHO-K1 Tl ctr=-2;KCNQ1 sel pot=-25;KCNQ2 pot confirm=30*;Kir21 spec=-35;KCNQ2 W236L pot=i
CSc1ccc(S(=O)(=O)NC2CC2)cc1	.	i	.	.
CCN1CCN(CCNC(=O)c2ccc(CS(=O)c3ccc(Cl)cc3)o2)CC1 (configuration not stated)	1.2	i	.	.
CN1CCN(S(=O)(=O)c2cccc(C(=O)Nc3cc(C(F)(F)F)ccc3N3CCCC3)c2)CC1	.	i	.	.
CC(C)(CO)NCC(O)Cn1cc(C=O)c2ccccc21 (configuration not stated)	1.7	i	.	.
COc1ccc(CCC(=O)NCC23CC4CC(CC(C4)C2)C3)cc1	.	i	.	.
O=C(CN(Cc1ccco1)C(=O)Cn1nnc(-c2ccc(F)cc2)n1)NC1CCCC1	0.08	i	.	.
O=C(Cc1ccc(F)cc1)Nc1ccccc1N1CCCC1	11*	i	59%*	i	CHO-K1 Tl ctr=2.5*;KCNQ1 sel pot=-10;KCNQ2 pot confirm=48*;Kir21 spec=-81;KCNQ2 W236L pot=i
O=C(Oc1ccc(-c2nnco2)cc1)C1CCN(C(=O)c2ccc(F)cc2)CC1	0.26	i	.	.
Cc1cc(C(C)(C)C)oc1C(=O)N(CC(=O)NC1CCCC1)Cc1ccccc1	.	i	.	.
Cc1ccc(S(=O)(=O)n2nc(-c3ccco3)nc2N)cc1	.	i	.	.
CC(=O)Nc1ccc(S(=O)(=O)NCCCN2CCN(Cc3ccccc3)CC2)cc1Cl	1.5	i	.	.
CCn1cc(CCC(=O)NC(C)c2ccccc2)c2ccccc21 (configuration not stated)	0.65	i	i	i
COc1ccc(C)cc1N(C(=O)c1ccco1)C(C(=O)NC1CCCC1)c1ccc(N2CCOCC2)cc1 (configuration not stated)	.	i	.	.
CN1CCN(C(=O)CSc2nc(-c3ccco3)cc(C(F)(F)F)n2)CC1	0.86	i	.	.
Cc1ccc2c(c1)N(C(=O)CCC(=O)NCCCN1CC(C)CC(C)C1)CCO2 (configuration not stated)	0.01	i	.	.
COc1ccccc1CCNC(=O)COc1cccc2c1OC(C)(C)C2	.	i	50%*	62%*
Cc1ccc(CNC(=S)NC2CCCCC2)cc1	6.4*	i	i	i	CHO-K1 Tl ctr=-6;KCNQ1 sel pot=-16;KCNQ2 pot confirm=7.2*;Kir21 spec=-48;KCNQ2 W236L pot=i
